Source: PubChem BioAssay (Tox21)
Values without a mark were called inactive. Results filed as inconclusive are left out. A call without a number means that no potency is given here. Active and inactive are the calls of the source. Calls come from the whole dose curve.

molecular target: Acetylcholinesterase (Homo sapiens) (UniProt P22303); assay: Acetylcholinesterase (AChE) small molecule antagonists: fluorescence cell-based qHTS assay (AID 1347398); details: SH-SY5Y cells; Potency: AChE activity; outcome: AChE activity; series mostly up to 115 µM; note: nearly all actives have a fitted effect of over 50% in size
Summary of the method: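 Read-out is Thiolite Green fluorescence at Ex/Em = 490/520 nm, formed by reaction with thiocholine released when cellular AChE in SH-SY5Y cells hydrolyzes acetylthiocholine. Compounds were preincubated 30 min at 37 C before substrate.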

Sequence of Acetylcholinesterase (Homo sapiens) (P22303 whole entry, looked up): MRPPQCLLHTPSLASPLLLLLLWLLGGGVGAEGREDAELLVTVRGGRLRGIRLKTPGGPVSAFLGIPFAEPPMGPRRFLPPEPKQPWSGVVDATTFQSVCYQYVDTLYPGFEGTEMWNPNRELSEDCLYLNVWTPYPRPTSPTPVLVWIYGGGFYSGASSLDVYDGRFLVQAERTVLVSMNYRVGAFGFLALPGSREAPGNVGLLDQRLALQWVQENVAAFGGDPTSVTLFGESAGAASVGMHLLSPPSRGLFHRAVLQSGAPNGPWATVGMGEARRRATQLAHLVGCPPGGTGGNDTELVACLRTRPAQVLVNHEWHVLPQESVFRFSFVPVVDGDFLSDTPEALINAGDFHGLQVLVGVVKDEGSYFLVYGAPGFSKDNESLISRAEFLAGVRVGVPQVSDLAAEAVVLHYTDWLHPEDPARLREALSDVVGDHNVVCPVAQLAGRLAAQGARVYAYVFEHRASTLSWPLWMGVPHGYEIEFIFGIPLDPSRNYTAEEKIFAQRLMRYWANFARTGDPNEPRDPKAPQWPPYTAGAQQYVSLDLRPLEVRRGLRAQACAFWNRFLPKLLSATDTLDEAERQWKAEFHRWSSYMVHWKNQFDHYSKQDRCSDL

Row | SMILES | Potency | activity change, negative = inhibition
1 | C=C1CCC2CC1C2(C)C (stereo not given) | inactive | –
2 | CC[C@H]1OC(=O)[C@H](C)[C@@H](O[C@H]2C[C@@](C)(OC)[C@@H](O)[C@H](C)O2)[C@H](C)[C@@H](O[C@@H]2O[C@H](C)C[C@H](N(C)C)[C@H]2O)[C@](C)(OC)C[C@@H](C)C(=O)[C@H](C)[C@@H](O)[C@]1(C)O | inactive | –
3 | Cc1ccnc(N)c1 | inactive | –
4 | C=CCCCCCCCCC(=O)OCCCC | inactive | –
5 | C=CC(=O)NC(C)(C)C | inactive | –
6 | CCCCCCOc1ccccc1C(N)=O | inactive | –
7 | CC[N+](CC)(CC)Cc1ccccc1 | inactive | –
8 | NCCC(O)(P(=O)(O)O)P(=O)(O)O | inactive | –
9 | Cn1c(=O)c2c(ncn2CC(=O)O)n(C)c1=O | inactive | –
10 | COc1cc(C=C2CCC/C(=C\c3ccc(O)c(OC)c3)C2=O)ccc1O | inactive | –
11 | [O-][n+]1cccc(CO)c1 | inactive | –
12 | CC1(C)CCC(C)(C)c2cc(C(=O)Nc3ccc(C(=O)O)cc3)ccc21 | inactive | –
13 | O=C(OC(=O)c1ccccc1)c1ccccc1 | inactive | –
14 | CCCCCOC(=O)CCCCC | inactive | –
15 | C/C=C/C=C/C=O | inactive | –
16 | NCC[C@H](O)C(=O)N[C@@H]1C[C@H](N)[C@@H](O[C@H]2O[C@H](CN)[C@@H](O)[C@H](O)[C@H]2O)[C@H](O)[C@H]1O[C@H]1O[C@H](CO)[C@@H](O)[C@H](N)[C@H]1O | – | 5.79% [at 0.439 µM]

molecular target: Acetylcholinesterase (Homo sapiens) (UniProt P22303); assay: Acetylcholinesterase (AChE) small molecule antagonists: enzyme-based qHTS assay with human liver microsomes (AID 1347399); details: Potency: qHTS inhibition; outcome: qHTS inhibition; series mostly up to 115 µM; note: nearly all actives have a fitted effect of over 60% in size
Summary of the method: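 Recombinant human AChE (50 mU/mL in the enzyme mix) and human liver microsomes (0.25 mg/mL final) were preincubated with compound and NADPH (0.25 mg/mL final) for 30 min at 37 C. Acetylthiocholine/DTNB was then added; thiocholine was read colorimetrically after 10 min at room temperature.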

Row | SMILES | Potency | activity change, negative = inhibition
17 | CCCCCCCCCCCCCCCCCC(=O)OCCCCCCCCCCCCCC(C)C | inactive | –
18 | COc1ccc(OC)c(Cl)c1 | inactive | –
19 | CCCCCCOC(=O)CCCCC(=O)OCCCCCC | inactive | –
20 | CCCCCCc1ccc(N)cc1 | inactive | –
21 | CC(C)[C@H]1CC[C@H](C)C[C@@H]1O | inactive | –
22 | FC(F)(F)C(Cl)(Cl)Cl | inactive | –
23 | [O-][n+]1ccc(Cl)cc1 | inactive | –
24 | Cc1cc(C)cc([N+](=O)[O-])c1 | inactive | –
25 | O=CC1CC1 | inactive | –
26 | O=C(O)CCCCCCCCCCCBr | inactive | –
27 | CCC(CC)C(C)CCOC(C)=O (stereo not given) | inactive | –
28 | O=C(OCc1ccccc1)C(=O)OCc1ccccc1 | inactive | –
29 | Cc1c(NC(C)C)c(=O)n(-c2ccccc2)n1C | inactive | –
30 | CCCCCCC1(C)CCC(=O)O1 (stereo not given) | inactive | –
31 | C#CCOC(=O)[C@@H](C)Oc1ccc(Oc2ncc(Cl)cc2F)cc1 | inactive | –
32 | COc1ccc(CCC(=O)c2c(O)cc(O[C@@H]3O[C@H](CO)[C@@H](O)[C@H](O)[C@H]3O[C@@H]3O[C@@H](C)[C@H](O)[C@@H](O)[C@H]3O)cc2O)cc1O | inactive | –
33 | CC(=O)c1c(C)cc(C(C)(C)C)cc1C | inactive | –
34 | CCC1Nc2cc(Cl)c(S(N)(=O)=O)cc2S(=O)(=O)N1 (stereo not given) | inactive | –
35 | CCOC(=O)[C@@H](C)Oc1ccc(Oc2nc3ccc(Cl)cc3o2)cc1 | inactive | –
36 | Cc1cccc(CN2CCN(C(c3ccccc3)c3ccc(Cl)cc3)CC2)c1 (stereo not given) | inactive | –

Row | SMILES | Potency | activity change, negative = inhibition
37 | COc1ccc2sc(C(=O)Nc3nnn[nH]3)c(OC(C)C)c2c1 | inactive | –
38 | Nc1cccc(S(=O)(=O)O)c1 | inactive | –
39 | CO[Si](CCC1CCC2OC2C1)(OC)OC (stereo not given) | inactive | –
40 | C=C1CCC2CC1C2(C)C (stereo not given) | inactive | –
41 | CC[C@H]1OC(=O)[C@H](C)[C@@H](O[C@H]2C[C@@](C)(OC)[C@@H](O)[C@H](C)O2)[C@H](C)[C@@H](O[C@@H]2O[C@H](C)C[C@H](N(C)C)[C@H]2O)[C@](C)(OC)C[C@@H](C)C(=O)[C@H](C)[C@@H](O)[C@]1(C)O | inactive | –
42 | Cc1ccnc(N)c1 | inactive | –
43 | C=CCCCCCCCCC(=O)OCCCC | inactive | –
44 | C=CC(=O)NC(C)(C)C | inactive | –
45 | CCCCCCOc1ccccc1C(N)=O | inactive | –
46 | CC[N+](CC)(CC)Cc1ccccc1 | inactive | –
47 | NCCC(O)(P(=O)(O)O)P(=O)(O)O | inactive | –
48 | Cn1c(=O)c2c(ncn2CC(=O)O)n(C)c1=O | inactive | –
49 | COc1cc(C=C2CCC/C(=C\c3ccc(O)c(OC)c3)C2=O)ccc1O | inactive | –
50 | [O-][n+]1cccc(CO)c1 | inactive | –
51 | CC1(C)CCC(C)(C)c2cc(C(=O)Nc3ccc(C(=O)O)cc3)ccc21 | inactive | –
52 | O=C(OC(=O)c1ccccc1)c1ccccc1 | inactive | –
53 | CCCCCOC(=O)CCCCC | inactive | –
54 | C/C=C/C=C/C=O | inactive | –
55 | NCC[C@H](O)C(=O)N[C@@H]1C[C@H](N)[C@@H](O[C@H]2O[C@H](CN)[C@@H](O)[C@H](O)[C@H]2O)[C@H](O)[C@H]1O[C@H]1O[C@H](CO)[C@@H](O)[C@H](N)[C@H]1O | – | -1.18% [at 0.435 µM]
